Source: PubChem (National Center for Advancing Translational Sciences (NCATS))
In the library only some 19% were active in any assay of this set; here they are far more common.
TDP1 inh = blocks human tyrosyl-DNA phosphodiesterase 1 | Q9NUW8 | recombinant TDP1, AlphaScreen DNA substrate cleavage | Potency, µM (titrated, usually from 130 µM), inactives show at the top dose activity change, negative = inhibition, usual class: inhibitors | hit rate 0.28% among 350,000 | AID 485290; further: potency means the concentration at half of the fitted maximal effect; on the % scale 0 is the no-effect control and ±100 the full control effect; nearly all actives have a fitted effect of over 40% in size
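Recombinant human Tdp1 (E. coli-expressed, 1 nM final) preincubated with compounds 15 min at room temperature, then 5'-biotin/3'-phosphotyrosine-FITC DNA substrate (15 nM final) added for 5 min. AlphaScreen beads (10 ug/ml final) added 10 min; cleavage lowers signal.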
DT40 TDP1 no CPT = qHTS for Inhibitors of human tyrosyl-DNA phosphodiesterase 1 (TDP1): qHTS in cells in absence of CPT; DT40 Tdp1-/- hTDP1 cells, no CPT, ATP luminescence, 48 h; Potency, µM (series often up to 46.2 µM), inactives show at the top dose activity change, negative = growth inhibition, hits mostly inhibitors; hit rate 15% among 420,000; AID 686978, 2013; further: potency means the concentration at half of the fitted maximal effect; on the % scale 0 is the no-effect control and ±100 the full control effect; nearly all actives have a fitted effect of over 55% in size
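Camptothecin absent (DMSO only). Human TDP1-complemented DT40 knockout cells, 400 cells/well, 37 °C for minimum 48 hr; ATP measured via CellTiter-Glo, 30 min dark incubation, luminescence.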
DT40 TDP1 CPT = growth inhibition of DT40 Tdp1-/-;hTDP1 cells with camptothecin (screen for TDP1 inhibitors); chicken DT40 Tdp1-/-;hTDP1 cells + 20 nM CPT, ATP luminescence, 48 h; Potency, µM (doses to about 46.2 µM), for the others: top-dose activity change, negative = growth inhibition, hits mostly inhibitors; hit rate 12% among 420,000; AID 686979; further: potency means the concentration at half of the fitted maximal effect; on the % scale 0 is the no-effect control and ±100 the full control effect; nearly all actives have a fitted effect of over 55% in size
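Chicken DT40 Tdp1-/- cells stably complemented with human TDP1 were seeded at 400 cells/well in medium containing 20 nM camptothecin, exposed to pin-transferred compounds, and grown at 37 °C for at least 48 hr. Viability was read as ATP luminescence.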
IL-1B inflam inh = inflammasome signaling inhibition, IL-1 beta readout; activity change, % at 57.5 µM; THP-1 LPS/ATP IL-1B secretion, AlphaLISA, 16 h; stronger effect = lower value; hit rate 4.7% among 360,000; AID 743279; in the data active means activity change below about -50%; inconclusive means mostly about -30% to -49%; further: on the % scale 0 is the no-effect control and ±100 the full control effect
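THP-1 cells pretreated 1 hr with compounds (up to 57.5 uM final), then stimulated with LPS (250 ng/mL final) plus ATP (1.25 mM final); secreted IL-1B measured by AlphaLISA after 16 hr, decreased signal indicating inhibition.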
TGFb inhibitor = blocks TGF-b signaling | HepG2 CAGA-GFP TGF-b/SMAD3 reporter, GFP fluorescence, 18 h; TGF-beta stimulated, 500 pg/mL final | hit rate 1.2% among 410,000 | Potency, µM (doses to about 46.1 µM), without a hit: at the top dose activity, negative = inhibition, actives largely listed as inhibitors; further: potency means the concentration at half of the fitted maximal effect; on the % scale 0 is the no-effect control and ±100 the full control effect; nearly all actives have a fitted effect of over 65% in size
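Inhibition of TGF-beta-driven CAGA-GFP reporter expression in HEPG2 cells is measured by cellular GFP fluorescence after 18 h stimulation with 500 pg/mL recombinant TGF-beta in 1% FBS medium at 37 degrees C.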
HepG2 viability = counter-screen for TGF-b inhibitors: cytotoxicity in HepG2 cells | HepG2 CAGA-GFP viability, ATP luminescence, 18 h | Potency, µM (top dose mostly 46.1 µM), for inactives: at the highest dose activity change, negative = cytotoxicity, most hits filed as cytotoxic | hit rate 0.76% among 410,000 | AID 588856; further: potency means the concentration at half of the fitted maximal effect
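HepG2 CAGA-GFP cells (1000/well, DMEM with 1% FBS) received compound, then TGF-beta at 500 pg/mL final, and were incubated 18 hours at 37 degrees C. Viability was read by CellTiter-Glo luminescence. Media-only wells were set as complete cell-killing and DMSO as no toxicity.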
Numbers without * were called inactive; ? = inconclusive; nt = not tested or not shown; [ ] = dose if it differs, or a comment. Unless noted, the call rests on the fitted dose curve; in most records, active means well fitted curve in the direction sought with a large enough effect; inconclusive means small, poorly fitted or top-dose-only effect, or another doubt; inactive means no such curve, though single readings can be large; an effect the other way counts as inactive or inconclusive.

SMILES	TDP1 inh	DT40 TDP1 no CPT	DT40 TDP1 CPT	IL-1B inflam inh	TGFb inhibitor	HepG2 viability
COc1cccc(CN2CCN(C(=O)c3cc(-c4cccnc4)nc4ccc(C)cc34)CC2)c1	-3%	12µM*	23µM*	6	-12%	-24%
CCOC(=O)C1=C(C)N(C)C(C)=C(C(=O)OCC)C1c1ccc(Cl)cc1	3%	?	?	?	?	-64%
COc1ccc(-c2cc(C(=O)N3CCN(c4ncccn4)CC3)c3ccccc3n2)cc1	0%	?	?	-16	-19%	-26%
Fc1ccc(COc2ccc(C(=S)N3CCCC3)cc2)cc1	2%	?	0%	-28	0%	-7%
O=S(=O)(/N=C(/Sc1ccccc1)c1ccccc1)c1ccc(Cl)cc1	-9%	16µM*	?	nt	-1%	-7%
Cc1oc2ccc(O)c(CN3CCCC(C)C3)c2c1C(=O)Nc1ccccc1 (configuration not stated)	-4%	16µM*	10µM*	nt	-28%	-33%
C=CCC[C@H](Cc1ccc(F)cc1)C(=O)OC[C@@H](Cc1c[nH]c2ccccc12)NC(=O)[C@@H](CC=C)CC(=O)N[C@H](CO)Cc1ccccc1	1%	15µM*	18µM*	-22	-67%	-16%
CCCCN(C(=O)c1ccccc1OCc1ccc(F)cc1)c1c(N)n(CCC)c(=O)[nH]c1=O	1%	?	18µM*	6	0%	-9%
CCOc1ccc(-c2nn(-c3ccccc3)cc2/C=C(\C#N)S(=O)(=O)c2ccccc2)cc1C	6%	13µM*	?	-15	4%	5%
Cc1cccc(N2CCN(C(=O)Cn3c(=O)c4cccn4c4ccc(F)cc43)CC2)c1C	0%	10µM*	21µM*	nt	-13%	-10%
Cc1ccc(NC(=O)c2c(C(F)(F)F)nn(C)c2SCc2ccc(Cl)cc2)cc1C	5%	23µM*	26µM*	-21	?	-1%
O=C(COc1c(Br)cc(Br)c2cccnc12)Nc1ccccc1F	5%	18µM*	?	15	0%	-22%
COc1cccc(C(=O)C2CCCN(CC3=Cc4cc(OC)ccc4OC3)C2)c1 (configuration not stated)	nt	-24%	?	-89*	-14%	-11%
Cc1ccc(C(=O)c2cn(Cc3ccc(F)cc3)c3nc(C)ccc3c2=O)cc1	-3%	23µM*	16µM*	nt	-7%	-37%
COc1cc(CNCc2ccc(OC)cc2OC)cc(OC)c1	nt	21µM*	?	-8	?	-36%
COc1cccc(NC(=O)c2c(C)oc3nc(C)nc(N4CCCC4)c23)c1	-4%	-12%	2%	nt	-2%	-22%
COc1ccccc1-c1nccc(NCc2cccc(C)c2)n1	11%[56.1 µM]	10µM*	16µM*	nt	nt	nt
CCCSc1ncc(Cl)c(C(=O)N2CCN(c3cccc(Cl)c3)CC2)n1	1%	?	1.8µM*	nt	nt	-19%
Cc1c(C(=O)N(C)C2CCOC2)sc2ncnc(NCc3ccc4c(c3)OCO4)c12 (configuration not stated)	nt	-27%	-10%[9.04 µM]	nt	nt	nt
CC(O)(c1ccccc1)c1nc(-c2ccncc2)cs1 (configuration not stated)	nt	?	4.1µM*	-1	11%	-14%
CC(C)c1ccc(/C=C2\C=Cc3ccccc32)cc1	nt	?	?	nt	?	-48%
COc1ccc(N=Nc2cc(-c3ccccc3)ccc2O)cc1	nt	-15%	-2%	-21	-17%	-19%
Cc1cc(N2CCN(c3ccccc3Cl)CC2)n2cc(-c3ccccc3)nc2n1	3%	?	?	-60*	?	-49%
